According to PubChem BioAssay (EPA / NIEHS):
Calls of active or inactive are those of the source. How the source made its calls: active means hit-call score of the fitted dose curve at least 0.9, where 1 is the maximum; inactive means score below 0.9.

Key:
[1] = read-out: urokinase plasminogen activator (uPA), PLAU (gene 5328); test: BSK_KF3CT_uPA: BioMAP Diversity Plus: KF3CT Assay for urokinase plasminogen activator (uPA) Biomarker Activity (AID 2283075); conditions: primary human keratinocytes with fibroblasts; actives raise or lower the signal
How it was run: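 ELISA readout of uPA, analyzed for signal gain or loss relative to DMSO, from a human primary keratinocyte–foreskin fibroblast co-culture measured 24 h after chemical treatment.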

[2] = read-out: CD40, CD40 (gene 958); test: BSK_LPS_CD40: BioMAP Diversity Plus: LPS Assay for CD40 Biomarker Activity (AID 2283076); conditions: primary human HUVEC with PBMC; actives raise or lower the signal
How it was run: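 Primary human umbilical vein endothelial cells co-cultured with peripheral blood mononuclear cells, LPS-stimulated, were dosed with chemical and read 24 h later. CD40 levels were measured by ELISA and fitted bidirectionally against DMSO as negative control and baseline.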

[3] = read-out: E-selectin (Homo sapiens) (UniProt P16581); test: BSK_LPS_Eselectin: BioMAP Diversity Plus: LPS Assay for Eselectin Biomarker Activity (AID 2283077); conditions: primary human HUVEC with PBMC; actives raise or lower the signal
How it was run: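 Human umbilical vein endothelial cells co-cultured with peripheral blood mononuclear cells under LPS stimulation; E-selectin measured by ELISA 24 h after chemical dosing. Activity fitted bidirectionally against DMSO as negative control and baseline.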

[4] = read-out: Interleukin-8 (IL8), CXCL8 (gene 3576); test: BSK_LPS_IL8: BioMAP Diversity Plus: LPS Assay for Interleukin-8 (IL8) Biomarker Activity (AID 2283078); conditions: primary human HUVEC with PBMC; actives raise or lower the signal
How it was run: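 Human umbilical vein endothelial cells co-cultured with PBMC were stimulated with LPS; IL-8 levels were measured by ELISA 24 h after chemical dosing. Activity was fitted bidirectionally against DMSO as negative control and baseline.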

[5] = BSK_LPS_SRB: Viability Assessment in the BioMAP Diversity Plus: LPS Assay (AID 2283079); conditions: primary human HUVEC with PBMC;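 further: total protein by sulforhodamine B absorbance as a cytotoxicity measure; measured one day after compound addition; fitted in both directions against DMSO so loss or gain of signal counts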
How it was run: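 Human umbilical vein endothelial cells co-cultured with PBMC (LPS system) were dosed for 24 h. Total protein was stained with 0.1% sulforhodamine B after 10% TCA fixation, read at 560 nm, and fitted bidirectionally against DMSO baseline.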

[6] = read-out: Interleukin-1 alpha (IL1a), IL1A (gene 3552); test: BSK_LPS_IL1a: BioMAP Diversity Plus: LPS Assay for Interleukin-1 alpha (IL1a) Biomarker Activity (AID 2283080); conditions: primary human HUVEC with PBMC; actives raise or lower the signal
How it was run: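 Human umbilical vein endothelial cells co-cultured with peripheral blood mononuclear cells were LPS-stimulated and exposed to test chemicals for 24 h. IL-1 alpha was quantified by ELISA, with bidirectional curve fitting against DMSO as the negative control and baseline.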

[7] = read-out: Monocyte Chemoattractant Protein-1 (MCP1), CCL2 (gene 6347); test: BSK_LPS_MCP1: BioMAP Diversity Plus: LPS Assay for Monocyte Chemoattractant Protein-1 (MCP1) Biomarker Activity (AID 2283081); conditions: primary human HUVEC with PBMC; actives raise or lower the signal
How it was run: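 HUVEC plus PBMC co-culture (human primary cells, LPS system) exposed to test chemical for 24 h; MCP-1 measured by ELISA. Bidirectional curve fitting against DMSO baseline; parallel SRB total-protein staining flags overt cytotoxicity.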

[8] = BSK_LPS_PGE2: BioMAP Diversity Plus: LPS Assay for Prostaglandin E2 (PGE2) Biomarker Activity (AID 2283082); conditions: primary human HUVEC with PBMC; actives raise or lower the signal
How it was run: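 LPS-activated HUVEC/PBMC co-culture; cmpd dosed, 24 h; PGE2 by ELISA; bidirectional fit vs DMSO; SRB (0.1%, TCA-fixed, 560 nm) in parallel plates for overt cytotox.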

[9] = read-out: Macrophage colony-stimulating factor (MCSF), CSF1 (gene 1435); test: BSK_LPS_MCSF: BioMAP Diversity Plus: LPS Assay for Macrophage colony-stimulating factor (MCSF) Biomarker Activity (AID 2283083); conditions: primary human HUVEC with PBMC; actives raise or lower the signal
How it was run: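 Human umbilical vein endothelial cells co-cultured with peripheral blood mononuclear cells were exposed to compound for 24 h. M-CSF levels were measured by ELISA, and bidirectional curve fitting used DMSO as the negative control and baseline.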

[10] = read-out: Tissue Factor, F3 (gene 2152); test: BSK_LPS_TissueFactor: BioMAP Diversity Plus: LPS Assay for Tissue Factor Biomarker Activity (AID 2283084); conditions: primary human HUVEC with PBMC; actives raise or lower the signal
How it was run: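 Human umbilical vein endothelial cells co-cultured with peripheral blood mononuclear cells were dosed and stimulated with LPS. Cell-surface CD142 was quantified by ELISA at 24 h. Activity was fitted bidirectionally against DMSO baseline.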

[11] = read-out: Tumor necrosis factor (Homo sapiens) (UniProt P01375); test: BSK_LPS_TNFa: BioMAP Diversity Plus: LPS Assay for Tumour Necrosis Factor alpha (TNFa) Biomarker Activity (AID 2283085); conditions: primary human HUVEC with PBMC; actives raise or lower the signal
How it was run: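 Read-out is ELISA of TNFa in primary human endothelial cell–PBMC co-cultures at 24 h after compound. Activity in either direction was fitted against DMSO.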

[12] = read-out: Vascular cell adhesion molecule 1 (VCAM1), VCAM1 (gene 7412); test: BSK_LPS_VCAM1: BioMAP Diversity Plus: LPS Assay for Vascular cell adhesion molecule 1 (VCAM1) Biomarker Activity (AID 2283086); conditions: primary human HUVEC with PBMC; actives raise or lower the signal
How it was run: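 HUVEC + PBMC co-culture, LPS system; compound 24 h; VCAM-1 by ELISA; bidirectional fit vs DMSO control; parallel SRB (0.1%, TCA-fixed, 560 nm) for cytotoxicity.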

[13] = read-out: CD38, CD38 (gene 952); test: BSK_SAg_CD38: BioMAP Diversity Plus: SAg Assay for CD38 Biomarker Activity (AID 2283087); conditions: primary human HUVEC with PBMC; actives raise or lower the signal
How it was run: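 Human HUVEC plus PBMC co-culture stimulated with superantigen; CD38 measured by ELISA 24 h after chemical dosing. Fluorescence read-out, bidirectional fit against DMSO; cytotoxicity tracked in parallel by SRB and Alamar Blue.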

[14] = read-out: CD40, CD40 (gene 958); test: BSK_SAg_CD40: BioMAP Diversity Plus: SAg Assay for CD40 Biomarker Activity (AID 2283088); conditions: primary human HUVEC with PBMC; actives raise or lower the signal
How it was run: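 Human umbilical vein endothelial cells co-cultured with PBMC; CD40 levels measured by ELISA with fluorescence read-out 24 h after chemical dosing. Gain or loss of signal fitted bidirectionally against DMSO baseline.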

[15] = read-out: CD69, CD69 (gene 969); test: BSK_SAg_CD69: BioMAP Diversity Plus: SAg Assay for CD69 Biomarker Activity (AID 2283089); conditions: primary human HUVEC with PBMC; actives raise or lower the signal
How it was run: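 Endothelial/PBMC co-culture; chemical added; 24 h incubation; CD69 ELISA with fluorescence detection; bidirectional fit vs DMSO.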

[16] = read-out: Monocyte Chemoattractant Protein-1 (MCP1), CCL2 (gene 6347); test: BSK_SAg_MCP1: BioMAP Diversity Plus: SAg Assay for Monocyte Chemoattractant Protein-1 (MCP1) Biomarker Activity (AID 2283090); conditions: primary human HUVEC with PBMC; actives raise or lower the signal
How it was run: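 MCP-1 levels in the endothelial–PBMC SAg co-culture were quantified by ELISA at 24 h post-dosing; both increases and decreases versus DMSO scored. Cytotoxicity monitored by SRB total protein in parallel cultures.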

[17] = read-out: E-selectin (Homo sapiens) (UniProt P16581); test: BSK_SAg_Eselectin: BioMAP Diversity Plus: SAg Assay for Eselectin Biomarker Activity (AID 2283091); conditions: primary human HUVEC with PBMC; actives raise or lower the signal
How it was run: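 HUVEC co-cultured with PBMC, compound dosed then read at 24 h; E-selectin measured by ELISA. Activity fitted bidirectionally against DMSO as negative control and baseline.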

[18] = read-out: Monokine induced gamma interferon (MIG), CXCL9 (gene 4283); test: BSK_SAg_MIG: BioMAP Diversity Plus: SAg Assay for Monokine induced gamma interferon (MIG) Biomarker Activity (AID 2283092); conditions: primary human HUVEC with PBMC; actives raise or lower the signal
How it was run: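 Measures CXCL9 protein by ELISA in a human vascular primary-cell co-culture (umbilical vein endothelium with PBMC) 24 h after chemical addition. Activity is scored up or down from the DMSO control.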

[19] = read-out: Interleukin-8 (IL8), CXCL8 (gene 3576); test: BSK_SAg_IL8: BioMAP Diversity Plus: SAg Assay for Interleukin-8 (IL8) Biomarker Activity (AID 2283094); conditions: primary human HUVEC with PBMC; actives raise or lower the signal
How it was run: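 ELISA read-out of IL-8 in a primary human vascular co-culture (umbilical vein endothelium plus PBMC), taken 24 h after compound addition. Values derive from bidirectional fits against DMSO negative controls.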

[20] = BSK_SAg_PBMCCytotoxicity: PBMC Cytotoxicity Assessment in the BioMAP Diversity Plus: SAg Assay (AID 2283093); conditions: primary human HUVEC with PBMC;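 further: PBMC viability measured as Alamar Blue reduction fluorescence at 546/580 nm; fitted both ways against DMSO so a hit may be loss or gain of signal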
How it was run: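 Compound added to 75,000 PBMC/well for 1 h; SEB and TSST-1 then added at 20 ng/mL final each; 90 h incubation; Alamar Blue 6 h; read 546/580 nm ex/em. Activity fitted bidirectionally relative to DMSO baseline.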

Measured: outcome

Chain of Tumor necrosis factor (Homo sapiens) (P01375 whole entry, looked up): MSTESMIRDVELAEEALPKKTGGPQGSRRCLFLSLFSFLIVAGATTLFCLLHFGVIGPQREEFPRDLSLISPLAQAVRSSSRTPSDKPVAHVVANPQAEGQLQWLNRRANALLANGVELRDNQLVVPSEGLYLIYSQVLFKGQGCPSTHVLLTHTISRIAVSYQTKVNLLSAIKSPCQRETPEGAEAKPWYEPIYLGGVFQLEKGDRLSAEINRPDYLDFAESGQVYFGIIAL
Chain of E-selectin (Homo sapiens) (P16581 whole entry, looked up): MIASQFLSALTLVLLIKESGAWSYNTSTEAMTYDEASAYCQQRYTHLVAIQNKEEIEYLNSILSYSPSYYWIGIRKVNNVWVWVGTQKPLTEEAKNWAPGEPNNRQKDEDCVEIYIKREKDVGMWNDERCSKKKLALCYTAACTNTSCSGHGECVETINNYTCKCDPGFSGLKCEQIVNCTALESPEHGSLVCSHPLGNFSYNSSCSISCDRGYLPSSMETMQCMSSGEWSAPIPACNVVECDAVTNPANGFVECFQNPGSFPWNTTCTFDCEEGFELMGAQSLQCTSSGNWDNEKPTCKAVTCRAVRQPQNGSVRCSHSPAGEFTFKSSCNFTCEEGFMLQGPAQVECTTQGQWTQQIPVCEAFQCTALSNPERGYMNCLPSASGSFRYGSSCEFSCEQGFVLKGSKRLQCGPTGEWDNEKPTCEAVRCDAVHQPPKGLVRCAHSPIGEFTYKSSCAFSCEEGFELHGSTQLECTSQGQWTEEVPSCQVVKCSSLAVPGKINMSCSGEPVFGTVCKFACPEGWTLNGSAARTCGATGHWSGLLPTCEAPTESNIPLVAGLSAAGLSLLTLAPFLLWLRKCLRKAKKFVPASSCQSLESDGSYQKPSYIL

CC(=O)S[C@H](C(=O)N[C@H]1Cc2ccccc2[C@H]2CCC[C@@H](C(=O)O)N2C1=O)C(C)C
not listed: [20]
inactive: all other assays above

COC(=O)CCC(=O)OC
inactive: all assays above

OCC(O)CO
inactive: all assays above
